Laboratory results: PubChem BioAssay (NCATS)
Inconclusive results are not listed. Calls of active or inactive are those of the source. Calls come from the whole dose curve; as a rule, active = well fitted curve in the direction sought with a large enough effect; inconclusive = small, poorly fitted or top-dose-only effect, or another doubt; inactive = no such curve, though single readings can be large; an effect the other way counts as inactive or inconclusive.

What was measured:
[1] = test system: MKL-1; test: qHTS assay to identify novel small-molecules to repurpose for Merkel cell carcinoma treatment (AID 1296009); settings: MCC and control cell lines, CellTiter-Glo viability, 72 h; series mostly up to 46 µM; note: nearly all actives have a fitted effect of over 60% in size
Method in brief: (§1)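 72 hr, 37 degree celsius; NPC 8-pt / MIPE 11-pt dose response; compound pinned in DMSO; CellTiter-Glo, 10 min RT, luminescence; normalized to no-cell and DMSO controls.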

[2] = test system: MKL-2; test: as above; settings: MCC and control cell lines, CellTiter-Glo viability, 72 h; series mostly up to 46 µM
Method in brief: as §1

[3] = test system: UISO; test: as above; settings: MCC and control cell lines, CellTiter-Glo viability, 72 h; series mostly up to 46 µM
Method in brief: as §1

[4] = test system: WaGa; test: as above; settings: MCC and control cell lines, CellTiter-Glo viability, 72 h; series mostly up to 46 µM
Method in brief: as §1

[5] = test system: C33A; test: Primary qHTS to identify gynecologic anti-cancer compounds using libraries of approved drugs and bioactive compounds (AID 1345084); settings: Gynecologic cancer cell panel viability, ATPlite luminescence, 48 h; series mostly up to 57.5 µM; note: nearly all actives have a fitted effect of over 55% in size
Method in brief: (§2)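 ATP-based viability (ATPlite), 1,000 cells/well, 16 h pre-incubation, 48 h compound at 37 C, 5% CO2, 15 min RT before read.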

[6] = test system: CAOV3; test: as above; settings: Gynecologic cancer cell panel viability, ATPlite luminescence, 48 h; series mostly up to 57.5 µM
Method in brief: as §2

[7] = test system: Es-2; test: as above; settings: Gynecologic cancer cell panel viability, ATPlite luminescence, 48 h; series mostly up to 57.5 µM
Method in brief: as §2

[8] = test system: HeLa; test: as above; settings: Gynecologic cancer cell panel viability, ATPlite luminescence, 48 h; series mostly up to 57.5 µM
Method in brief: as §2

[9] = test system: CASKI; test: as above; settings: Gynecologic cancer cell panel viability, ATPlite luminescence, 48 h; series mostly up to 57.5 µM
Method in brief: as §2
% is set by controls: 0 for no effect and ±100 for the full control effect; potency is the fitted concentration of half-maximal effect.

CCCCNc1ccc(C(=O)OCCN(CC)CC)cc1
inactive: Potency [1] | Potency [2] | Potency [3] | Potency [4] | Potency [5] | Potency [6] | Potency [7] | Potency [8]

CC1(C)O[C@@H]2C[C@H]3[C@@H]4C[C@H](F)C5=CC(=O)C=C[C@]5(C)[C@@]4(F)[C@@H](O)C[C@]3(C)[C@]2(C(=O)CO)O1
inactive: Potency [1] | Potency [2] | Potency [3] | Potency [4] | Potency [5] | Potency [9] | Potency [7] | Potency [8]

C[C@H]1C[C@H](O)c2ccsc2S1(=O)=O
inactive: Potency [1] | Potency [2] | Potency [3] | Potency [4] | Potency [5] | Potency [6] | Potency [9] | Potency [7] | Potency [8]

NC(=O)NC1N=C([O][Al])NC1=O (centres undefined)
inactive: Potency [1] | Potency [2] | Potency [3] | Potency [4] | Potency [5] | Potency [6] | Potency [9] | Potency [7] | Potency [8]

O=C(CS(=O)Cc1ccco1)NC/C=C\COc1cc(CN2CCCCC2)ccn1 (centres undefined)
inactive: Potency [1] | Potency [2] | Potency [3] | Potency [4] | Potency [5] | Potency [9] | Potency [7] | Potency [8]

CC(C)=CCC/C(C)=C/CC/C(C)=C/C(=O)OCC(=O)[C@@]1(O)CC[C@H]2[C@@H]3CCC4=CC(=O)C=C[C@]4(C)[C@H]3[C@@H](O)C[C@@]21C
inactive: Potency [1] | Potency [2] | Potency [3] | Potency [4] | Potency [5] | Potency [6] | Potency [9] | Potency [8]

N#Cc1cc(NC(=O)C(=O)O)c(Cl)c(NC(=O)C(=O)O)c1
inactive: Potency [1] | Potency [2] | Potency [3] | Potency [4] | Potency [5] | Potency [6] | Potency [9] | Potency [7] | Potency [8]

CC(C)OC(=O)c1cc2c(OCC(O)CNC(C)(C)C)cccc2[nH]1 (centres undefined)
inactive: Potency [1] | Potency [2] | Potency [3] | Potency [4] | Potency [5] | Potency [9] | Potency [7]

C1=CC2C3C=CC(C3)C2C1 (centres undefined)
inactive: Potency [1] | Potency [2] | Potency [3] | Potency [4] | Potency [5] | Potency [9] | Potency [7] | Potency [8]

O=C(CCOCCOCCOCCOCCC(=O)Nc1c(I)cc(I)c(C(=O)O)c1I)Nc1c(I)cc(I)c(C(=O)O)c1I
inactive: Potency [1] | Potency [2] | Potency [3] | Potency [4] | Potency [5] | Potency [6] | Potency [9] | Potency [7] | Potency [8]

Cc1cc(O)c2c(O)c3c(O)cccc3cc2c1
inactive: Potency [1] | Potency [2] | Potency [3] | Potency [4] | Potency [5] | Potency [6] | Potency [9] | Potency [7] | Potency [8]

CCCC(=O)OCOC(=O)C1=C(C)NC(C)=C(C(=O)OC)C1c1cccc(Cl)c1Cl (centres undefined)
inactive: Potency [1] | Potency [2] | Potency [3] | Potency [4] | Potency [5] | Potency [6] | Potency [9] | Potency [7] | Potency [8]

CN=C(N)NC(=O)Nc1c(C)cccc1C
inactive: Potency [1] | Potency [2] | Potency [3] | Potency [4] | Potency [5] | Potency [6] | Potency [9] | Potency [7] | Potency [8]

C[C@H]1C[C@@H]2[C@H]([C@@H](O)C[C@@]3(C)[C@H]2CC[C@]3(O)C(=O)CO)[C@@]2(C)C=CC(=O)C=C12
inactive: Potency [1] | Potency [2] | Potency [3] | Potency [4] | Potency [5] | Potency [6] | Potency [9] | Potency [7] | Potency [8]

COc1ccc(OC(=O)N(CC(=O)O)Cc2ccc(OCCc3nc(-c4ccccc4)oc3C)cc2)cc1
inactive: Potency [1] | Potency [2] | Potency [3] | Potency [4] | Potency [5] | Potency [9] | Potency [7] | Potency [8]

O=C(NN1CCCC1)NS(=O)(=O)c1ccc(Cl)cc1
inactive: Potency [1] | Potency [2] | Potency [3] | Potency [4] | Potency [5] | Potency [6] | Potency [9] | Potency [7] | Potency [8]

CN1CC(=O)N2[C@H](c3ccc4c(c3)OCO4)c3[nH]c4ccccc4c3C[C@@H]2C1=O
inactive: Potency [1] | Potency [2] | Potency [3] | Potency [4] | Potency [5] | Potency [6] | Potency [9] | Potency [7] | Potency [8]

Cc1onc(-c2ccccc2)c1C(=O)Cl
inactive: Potency [1] | Potency [2] | Potency [3] | Potency [4] | Potency [5] | Potency [6] | Potency [9] | Potency [7] | Potency [8]

O=C(O)CCC(=O)OC[C@@H](NC(=O)C(Cl)Cl)[C@H](O)c1ccc([N+](=O)[O-])cc1
inactive: Potency [1] | Potency [2] | Potency [3] | Potency [4] | Potency [5] | Potency [6] | Potency [9] | Potency [7] | Potency [8]

CC1(C)O[C@@H]2C[C@H]3[C@@H]4CCC5=CC(=O)C=C[C@]5(C)[C@@]4(F)[C@@H](O)C[C@]3(C)[C@]2(C(=O)CO)O1
inactive: Potency [1] | Potency [2] | Potency [3] | Potency [4] | Potency [5] | Potency [6] | Potency [9] | Potency [7] | Potency [8]

Nc1ncnc2nc[nH]c12
inactive: Potency [1] | Potency [2] | Potency [3] | Potency [4] | Potency [5] | Potency [9] | Potency [7] | Potency [8]

OCCc1ccccc1
inactive: Potency [1] | Potency [2] | Potency [3] | Potency [4] | Potency [5] | Potency [9] | Potency [7] | Potency [8]

CC(C)C(=O)Nc1cccc(C2CN3CCSC3=N2)c1 (centres undefined)
inactive: Potency [1] | Potency [2] | Potency [3] | Potency [4] | Potency [5] | Potency [9] | Potency [7] | Potency [8]

CCCCCCCC(=O)[O-].CCCCCCCC(=O)[O-].[Zn+2]
inactive: Potency [1] | Potency [2] | Potency [3] | Potency [4] | Potency [5] | Potency [6] | Potency [9] | Potency [7] | Potency [8]

Cc1cc2nc3ccc(=[N+](C)C)cc-3sc2cc1N
active: Potency [1] 0.596 µM | Potency [2] 0.531 µM | Potency [3] 1.68 µM | Potency [4] 0.668 µM | Potency [5] 3.98 µM | Potency [9] 12.6 µM | Potency [7] 14.1 µM

COc1cc2c(cc1OC)CN(C(=O)[C@H](C)N[C@@H](CCc1ccccc1)C(=O)O)[C@H](C(=O)O)C2
inactive: Potency [1] | Potency [2] | Potency [3] | Potency [4] | Potency [5] | Potency [6] | Potency [9] | Potency [7] | Potency [8]

CNC[C@H](O)[C@@H](O)[C@H](O)[C@H](O)CO
inactive: Potency [1] | Potency [2] | Potency [3] | Potency [4] | Potency [5] | Potency [6] | Potency [9] | Potency [7] | Potency [8]

O=C(O)CCCC[C@@H]1SC[C@@H]2NC(=O)N[C@@H]21
inactive: Potency [1] | Potency [2] | Potency [3] | Potency [4] | Potency [5] | Potency [9] | Potency [7] | Potency [8]

CN(C)C(=O)CNC(=O)Cc1ccccc1
inactive: Potency [1] | Potency [2] | Potency [3] | Potency [4] | Potency [5] | Potency [6] | Potency [9] | Potency [7] | Potency [8]

NCC[C@H](O)C(=O)N[C@@H]1C[C@H](N)[C@@H](O[C@H]2O[C@H](CN)[C@@H](O)[C@H](O)[C@@H]2O)[C@H](O)[C@@H]1O[C@H]1O[C@H](CO)[C@@H](O)[C@H](N)[C@@H]1O
inactive: activity change, negative = cytotoxicity [1] 9.09% [at 0.597 µM] | activity change, negative = cytotoxicity [2] 22.5% [at 0.597 µM] | activity change, negative = cytotoxicity [3] 23.5% [at 0.597 µM] | activity change, negative = cytotoxicity [4] 23.2% [at 0.597 µM] | activity change, negative = cytotoxicity [5] 13.2% [at 0.462 µM] | activity change, negative = cytotoxicity [9] 11.8% [at 0.462 µM] | activity change, negative = cytotoxicity [7] -2.07% [at 0.462 µM] | activity change, negative = cytotoxicity [8] 16.7% [at 0.462 µM]

CC[C@@H]([C@H](C)O)n1ncn(-c2ccc(N3CCN(c4ccc(OC[C@@H]5CO[C@@](Cn6cncn6)(c6ccc(F)cc6F)C5)cc4)CC3)cc2)c1=O
active: Potency [5] 11.2 µM
inactive: Potency [1] | Potency [2] | Potency [3] | Potency [4] | Potency [6] | Potency [8]

CC(C)=CCNc1ncnc2c1ncn2[C@@H]1O[C@H](CO)[C@@H](O)[C@H]1O
active: Potency [1] 1.68 µM | Potency [2] 0.944 µM | Potency [3] 1.88 µM | Potency [4] 2.99 µM | Potency [5] 12.6 µM | Potency [6] 7.94 µM | Potency [9] 12.6 µM | Potency [7] 25.1 µM | Potency [8] 14.1 µM

CC(C)NCCCC1(C(N)=O)c2ccccc2-c2ccccc21
inactive: Potency [1] | Potency [2] | Potency [3] | Potency [4] | Potency [5] | Potency [9] | Potency [7] | Potency [8]

CO[C@]1(NC(=O)CSC(F)F)C(=O)N2C(C(=O)O)=C(CSc3nnnn3CCO)CO[C@H]21
inactive: Potency [1] | Potency [2] | Potency [3] | Potency [4] | Potency [5] | Potency [6] | Potency [9] | Potency [7] | Potency [8]

O=C(O)C1CCC1
inactive: Potency [1] | Potency [2] | Potency [3] | Potency [4] | Potency [5] | Potency [6] | Potency [9] | Potency [7] | Potency [8]

CCCCC(CC)COC(=O)c1ccccc1C(=O)O (centres undefined)
inactive: Potency [1] | Potency [2] | Potency [3] | Potency [4] | Potency [5] | Potency [6] | Potency [9] | Potency [7] | Potency [8]

Cc1cccc(C)c1NC(=O)c1cc(S(N)(=O)=O)c(Cl)cc1O
inactive: Potency [1] | Potency [2] | Potency [3] | Potency [4] | Potency [5] | Potency [9] | Potency [7] | Potency [8]

C/C=C(/C(=C/C)c1ccc(OC(C)=O)cc1)c1ccc(OC(C)=O)cc1
inactive: Potency [1] | Potency [2] | Potency [3] | Potency [4] | Potency [5] | Potency [6] | Potency [9] | Potency [7] | Potency [8]

Cc1onc(-c2c(Cl)cccc2Cl)c1C(=O)Cl
inactive: Potency [1] | Potency [2] | Potency [3] | Potency [4] | Potency [5] | Potency [9] | Potency [7] | Potency [8]

c1ccc(C(O[C@H]2CCCN(CCc3ccc4c(c3)OCO4)C2)c2ccccc2)cc1
inactive: Potency [1] | Potency [2] | Potency [3] | Potency [5] | Potency [6] | Potency [9] | Potency [7] | Potency [8]
